# HPGD inh: inhibitors of human 15-hydroxyprostaglandin dehydrogenase (HPGD) | Potency, µM, inactives show top-dose activity change, negative = inhibition, hits mostly inhibitors | purified HPGD, NADH fluorescence kinetic, PGE2 substrate | 4.3% of 150,000 active; active = well fitted inhibition curve with a large enough effect, not every such curve was filed as active; inconclusive = small, poorly fitted or top-dose-only effect, or another doubt; inactive = no such curve, though single readings can be large or run the other way; note: potency is the fitted concentration of half-maximal effect; % is set by controls: 0 for no effect and ±100 for the full control effect
# Target sequence (P15428 whole entry, looked up): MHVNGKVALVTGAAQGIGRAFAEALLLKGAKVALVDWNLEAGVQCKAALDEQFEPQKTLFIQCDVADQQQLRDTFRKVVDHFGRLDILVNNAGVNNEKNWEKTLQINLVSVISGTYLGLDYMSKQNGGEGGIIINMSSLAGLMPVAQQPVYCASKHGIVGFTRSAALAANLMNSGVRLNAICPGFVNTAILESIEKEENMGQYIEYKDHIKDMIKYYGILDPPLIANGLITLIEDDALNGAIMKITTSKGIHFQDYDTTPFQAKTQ
#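 20 nM HPGD preincubated 15 min at room temperature with compound in 50 mM Tris-HCl pH 8, 0.01% Tween 20. Started with 1 mM NAD+ and 30 uM prostaglandin E2; NADH fluorescence (360/450 nm) read 5 times over 30-s intervals, last minus first.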
# HTT cytoprotect: protects HTT-Q103 PC12 cells, measured by ATP; AID 1471; 0.14% of 230,000 active; Potency, µM (titrated, usually from 56.4 µM), without a hit: cytoprotection (ATP increase), most hits filed as activators; PC12 HTT-Q103 induced, cytoprotection, ATP luminescence, 40 h; note: potency is the fitted concentration of half-maximal effect; % of control where 0% means no effect; nearly all actives have a fitted effect of over 45% in size
#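 Compounds were screened for protection of PC12 cells against cell death after tebufenozide induction (100 nM final) of mutant Huntingtin exon 1 (Q103) fused to GFP.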
# ALDH1A1 block: ALDH1A1 (human) enzyme inhibition; 7.3% of 220,000 active; AID 1030; Purified ALDH1A1, NADH fluorescence, propionaldehyde substrate; Potency, µM (doses to about 75.3 µM), for the others: at the highest dose activity, negative = inhibition, actives largely listed as inhibitors; active = well fitted inhibition curve with a large enough effect, not every such curve was filed as active; inconclusive = small, poorly fitted or top-dose-only effect, or another doubt; inactive = no such curve, though single readings can be large or run the other way;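 note: potency is the fitted concentration of half-maximal effect; plate controls were no enzyme wells and a reference inhibitor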
# Target sequence (P00352 whole entry, looked up): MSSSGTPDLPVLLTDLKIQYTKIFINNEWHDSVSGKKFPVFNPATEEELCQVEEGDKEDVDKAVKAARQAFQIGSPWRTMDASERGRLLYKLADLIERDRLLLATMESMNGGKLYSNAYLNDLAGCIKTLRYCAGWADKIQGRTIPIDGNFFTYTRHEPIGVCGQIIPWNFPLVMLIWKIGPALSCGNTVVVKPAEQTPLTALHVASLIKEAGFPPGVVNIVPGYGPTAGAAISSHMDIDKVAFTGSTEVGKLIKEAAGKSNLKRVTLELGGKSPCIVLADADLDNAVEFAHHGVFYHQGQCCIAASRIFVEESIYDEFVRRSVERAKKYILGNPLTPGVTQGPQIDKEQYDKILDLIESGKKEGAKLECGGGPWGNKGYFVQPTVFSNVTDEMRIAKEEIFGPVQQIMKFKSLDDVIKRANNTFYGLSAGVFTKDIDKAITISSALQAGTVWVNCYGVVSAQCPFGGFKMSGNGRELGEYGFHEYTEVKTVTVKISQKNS
# PNC inhibitor: perinucleolar compartment assembly inhibition | 3.1% of 140,000 active | PC3M PTB-GFP, PNC prevalence imaging, 16 h; stronger effect = lower value | AID 2417 | activity change (PNC), negative = inhibition, % at 10 µM;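 active = readout at or below -70, meaning at least 70% loss of cells showing the perinucleolar compartment, a nuclear body marking cancer cells; inconclusive = readout between -30 and a set limit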;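 note: plate controls were DMSO wells for no effect and camptothecin positive control wells for full effect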
#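 Read-out is percentage of cells bearing a perinucleolar compartment, from automated 20x imaging of fixed, Hoechst-stained PC3M PTB-GFP cells. Cells were seeded 4 h, then exposed 16 h to compound (23 nl of library stock) in duplicate plates.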
# HTT aggregate: reduces HttQ103-GFP aggregates in PC12 cells; PC12 HttQ103-GFP aggregates, Acumen cytometry, 40 h; Potency, µM (doses to about 46.1 µM), for the others: at the highest dose activity change, negative = inhibition, usual class: inhibitors; 1.1% of 220,000 active; note: potency is the fitted concentration of half-maximal effect; % is set by controls: 0 for no effect and ±100 for the full control effect; nearly all actives have a fitted effect of over 60% in size
#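 PC12/HTTQ103-GFP, ecdysone-inducible; teb 100 nM; cpd qHTS titration; GFP aggregates read on laser cytometer, Ex 488/Em 500-530 nm.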
# CBFb RUNX1 block: blocks binding between human CBF-beta and RUNX1 | AID 1477 | Q01196+Q13951 | 230,000 tested, under 10 active | Potency, µM (series often up to 59.8 µM), for inactives: at the top dose activity, negative = inhibition, actives largely listed as inhibitors | AlphaScreen CBFb-His/RUNX1-biotin binding, biochemical; note: % of control where 0% means no effect
#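 Interaction loss through any mechanism counts as activity. Pre-formed complex of His-CBF-beta and biotin-RUNX1 (30 nM apiece) is incubated with compound 15 min, then with 50 ng nickel and 50 ng streptavidin beads for 90 min before AlphaScreen detection.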
# An asterisk follows results filed as active; u = inconclusive; x = not tested or not shown; [ ] = another dose, or the depositor's remark. Only some compounds are listed: those with a hit (about 11% of all), similar ones and a draw of the others. Unless noted, calls come from the whole dose curve; as a rule, active = well fitted curve in the direction sought with a large enough effect; inconclusive = small, poorly fitted or top-dose-only effect, or another doubt; inactive = no such curve, though single readings can be large; an effect the other way counts as inactive or inconclusive.
SMILES,HPGD inh,HTT cytoprotect,ALDH1A1 block,PNC inhibitor,HTT aggregate,CBFb RUNX1 block
Cc1ccc(/C=N/n2c(-c3ccco3)n[nH]c2=S)cc1,x,-8.8%[10 µM],x,x,4.0%[9.22 µM],-10.5%
CCOc1ccc(NC(=O)CSc2nnc(-c3ccco3)n2C)cc1,-17.7%,-14.2%[10 µM],4.9%,9.1,-4.6%,1.3%
Cc1ccc(-c2nc3ccccc3c(=O)n2NC(=S)N(C)C)cc1,28.2µM*,8.0%[10 µM],u,33.8,-3.9%,-8.8%
CN[C@@H]1NC(=O)c2ccccc2N1Cc1ccc(F)cc1,-3.5%,17.2%[10 µM],15.9%[13.5 µM],x,x,x
Cc1cc(C)cc(N2CCCC2=O)c1,-15.3%,-13.2%[1.9 µM],3.2%,u,4.0%,9.4%
O=C(c1nnsc1S(=O)c1ccc(Cl)cc1)N1CCOCC1 (configuration not stated),x,-152.8%,7.08µM*,x,11.2µM*,0.6%
CCN(CC)c1ccc(C=O)c(OC)c1,x,20.4%[10 µM],3.98µM*,x,-7.7%[9.22 µM],0.8%
Cc1ccc2nc(Nc3ccccc3)c(/C=N/O)c(=O)n2c1,11.2µM*,12.4%[10 µM],6.7%,-100.0*,-10.4%,2.3%
CCOCCCNC(=O)C(NC(=O)c1ccc2c(c1)OCO2)c1ccccc1 (configuration not stated),x,-33.2%,-4.1%,x,19.7%,9.4%
CSc1cccc(NC(=O)COc2ccccc2)c1,17.8µM*,2.2%,u,-10.4,1.6%,13.4%
COc1ccc(C(=O)Oc2cccnc2)cc1OC,-9.6%,-23.7%,10µM*,28.0,-11.6%,7.9%
CCOC(=O)CCN1C(=O)[C@H]2[C@H]3[C@H](O)[C@H](O)C/C(=N/OCc4ccccc4)[C@H]3CC[C@@H]2C1=O,x,u,9.4%[13.5 µM],x,x,-1.9%[13.1 µM]
O=C1CC(c2ccco2)Cc2nc(N3CCN(Cc4ccc5c(c4)OCO5)CC3)ncc21 (configuration not stated),u,4.1%[0.074 µM],17.8µM*,-28.0,u,-3.8%
COc1cccc(NC(=O)CN(C)CC(=O)Nc2ccccc2-c2ccccc2)c1,x,-3.7%[10 µM],u,x,19.7%,3.1%
CC(=O)Nc1ccn(C2OC(C(COC(C)=O)NC(=O)C(CCCCNC(=O)OCc3ccccc3)NC(=O)OC(C)(C)C)C(OC(C)=O)C2OC(C)=O)c(=O)n1 (configuration not stated),x,x,x,x,x,-5.9%
Cc1cccc2cc(CN(CC3CCCO3)S(=O)(=O)c3ccccc3)c3nnnn3c12 (configuration not stated),-12.2%,-13.9%,u,-21.0,13.7%,5.8%
CC(CCc1ccccc1)NC(=O)CN1CCN(c2ccccc2)CC1 (configuration not stated),x,-92.0%,31.6µM*,x,u,3.4%
COCC(=O)N1CCC2(CC1)CN(C(=O)Nc1cccc(C#N)c1)C2,-7.3%,13.8%,-6.5%,x,x,x
CCN1C(=O)C(O)(CC(=O)c2cc(C)ccc2C)c2ccccc21 (configuration not stated),-10.1%,7.3%[10 µM],u,11.7,-7.6%,4.1%
O=C(CN1CCN(c2ccc(O)cc2)CC1)Nc1cc(S(=O)(=O)N2CCCCC2)ccc1Cl,x,4.5%,23.8µM*,x,u,u
CCN(CC)S(=O)(=O)c1ccc2oc(SCC3CN=C(c4ccc(OC)cc4)S3)nc2c1 (configuration not stated),14.1µM*,-72.9%,22.4µM*,24.0,u,-1.9%
N#CNC(=Nc1cccc(F)c1)SCc1cccc(F)c1,-0.8%,6.4%[10 µM],6.4%,-16.0,u,4.2%
O=C(NCCCN1CCCC1=O)C1CCN(S(=O)(=O)N2CCOCC2)CC1,-10.0%,1.6%[10 µM],u,-83.8*,7.0%,-0.9%
Cc1cc([N+](=O)[O-])cc(/C=N\NC(=O)C2COc3ccccc3O2)c1O (configuration not stated),x,5.2%[10 µM],x,x,-11.8%[9.22 µM],x
COCCNC(=O)Cc1ccc(Br)cc1,-29.8%,-9.2%[10 µM],-7.9%,u,3.7%,4.5%
SMILES,HPGD inh,HTT cytoprotect,ALDH1A1 block,PNC inhibitor,HTT aggregate,CBFb RUNX1 block
CC(=O)Oc1ccc2c(=O)c(Oc3ccccc3)coc2c1OC(C)=O,-27.4%,x,-14.0%,36.1,u,u
CCN(Cc1ccncc1)Cc1cn[nH]c1-c1ccc(OC)cc1F,x,14.1%[10 µM],14.1µM*,x,-6.8%[9.22 µM],16.9%
CC(C)(C)c1cc[n+](-c2[nH]c(=O)sc2/C=N/NC([S-])=Nc2ccccc2)cc1,x,26.0%[10 µM],25.1µM*,x,9.9%[9.22 µM],-2.4%
CN(C(=O)COC(=O)c1ccc2c(c1)NC(=O)CS2)C1CCS(=O)(=O)C1 (configuration not stated),-7.9%,-76.6%,4.8%,29.0,-0.1%,-0.1%
COCCCN(C(=S)NC(=O)c1ccc(Br)cc1)c1c(N)n(Cc2ccccc2)c(=O)[nH]c1=O,x,x,-10.3%,x,18.3%,5.7%
CC(C)Nc1nc(Cl)nc(N(C#N)CN2C(=O)c3ccccc3C2=O)n1,-8.3%,20.8%[10 µM],u,2.8,0.8%,3.2%
Cc1cc(C)c(S(=O)(=O)NCC(CCC(=O)O)C(F)(F)F)c(C)c1 (configuration not stated),x,-35.3%,-1.3%,x,8.7%,-3.0%
COc1cc(N=C2C(=O)N3c4c(cccc42)C(C)=CC3(C)C)cc(OC)c1,-22.8%,5.2%[0.074 µM],0.794µM*,9.3,18.1%,1.4%
CCOC(=O)Cc1csc(NC(=O)c2ccc(S(=O)(=O)N3CCCC3)cc2)n1,-12.6%,-0.2%,11.2µM*,25.6,-13.6%,-3.3%
CCOc1ccc(N2C(=O)CC(Sc3n[nH]c(-c4ccccc4)n3)C2=O)cc1 (configuration not stated),x,10.8%[10 µM],0.447µM*,x,2.2%[9.22 µM],-2.9%
C[C@H](N)C(=O)N[C@@H](Cc1ccc(F)cc1)C(=O)N[C@@H](CCCN=C(N)N)C(=O)N[C@@H](CC1CCCCC1)C(=O)N[C@@H](CCCCN=C(N)N)C(=O)N[C@@H](Cc1ccc(O)cc1)C(N)=O,x,x,x,x,x,13.6%
C/C(=N/Nc1cc(-c2ccccc2)nc(-c2ccccc2)n1)c1ccc(O)cc1,u,12.2%[10 µM],u,110.0,35.5µM*,-6.6%
CC(C)C(c1nnnn1C1CCCC1)N1CCCc2ccccc21 (configuration not stated),-16.9%,22.3%[10 µM],u,-100.0*,-27.2%,-4.5%
O=C(NCC(c1ccco1)N1CCCCC1)c1ccc2c(c1)S(=O)(=O)c1ccccc1C2=O (configuration not stated),x,u,12.6µM*,x,-6.8%,-19.2%
CC(=O)NNC(=S)NC(=O)c1ccc(C)cc1,x,-15.2%[10 µM],u,x,5.6%[9.22 µM],-6.2%
O=c1[nH]c(=O)n([C@H]2C[C@H](O)[C@H](CO)O2)cc1/C=C\Br,x,-6.9%[1.9 µM],x,x,x,x
CN1CCN(CCCNC(=O)c2cn(C3CCCCC3)c(=O)c3c2c2ccccc2n3C)CC1,u,-9.4%[10 µM],u,27.4,10.9%,-1.6%
COc1ccc(-n2c(C)cc(C(=O)CSc3ccc(NC(C)=O)cc3)c2C)cc1,-7.6%,-9.2%[10 µM],-6.3%,30.6,12.6µM*,1.1%
Cc1cc(C(=O)CCl)c(C)n1-c1c(C)n(C)n(-c2ccccc2)c1=O,x,-22.2%,12.6µM*,x,u,4.7%
